From PubChem BioAssay (NCI)
This is part of a sample that, as a whole, favours compounds with a hit. Of some 83,000 tested, about 20% had one in any assay.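 Step 1: grow cells in 96-well plates. Step 2: add test compound at a single concentration. Step 3: incubate 48 h. Step 4: record percent growth.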 The source made the active and inactive calls. Rule for the calls: active = growth percent below 10; inactive = the rest.

Key:
Assay in all cases: NCI-60 one-dose screen, 48 h (100 = growth as untreated, 0 = no growth, -100 = all killed)
[1] = system: DU-145 prostate; details: 10 µM unless noted
[2] = system: K-562 leukemia; details: 10 µM unless noted
[3] = system: MALME-3M melanoma; details: 10 µM unless noted
[4] = system: MDA-MB-231 breast; details: 10 µM unless noted
[5] = system: SF-268 CNS; details: 10 µM unless noted
[6] = system: SF-295 CNS; details: 10 µM unless noted
[7] = system: SF-539 CNS; details: 10 µM unless noted
[8] = system: UACC-257 melanoma; details: 10 µM unless noted
[9] = system: M14 melanoma; details: 10 µM unless noted
[10] = system: HCT-15 colon; details: 10 µM unless noted
[11] = system: HT29 colon; details: 10 µM unless noted
[12] = system: SNB-75 CNS; details: 10 µM unless noted
[13] = system: SNB-19 CNS; details: 10 µM unless noted
[14] = system: PC-3 prostate; details: 10 µM unless noted
[15] = system: SK-MEL-5 melanoma; details: 10 µM unless noted
[16] = system: UACC-62 melanoma; details: 10 µM unless noted
[17] = system: LOX IMVI melanoma; details: 10 µM
[18] = system: SK-MEL-28 melanoma; details: 10 µM unless noted
[19] = system: RXF 393 renal; details: 10 µM unless noted
[20] = system: U251 CNS; details: 10 µM unless noted

Measured: growth

C[n+]1cc2cc3c(cc2c2ccccc21)OCO3
active: [3] -0.635% | [5] -0.333% | [6] 9.18%
inactive: [1] 57.3% | [2] 49.1% | [4] 90.1% | [7] 38.8% | [8] 69.5% | [9] 81.4% | [10] 97.2% | [11] 63% | [12] 22.5% | [13] 16.1% | [14] 51.6% | [15] 43.1% | [16] 72.7% | [17] 63.2% | [18] 45.6%

O=C1NC(=O)C(c2ccccc2)O1 (stereo unspecified)
inactive: [1] 119% | [2] 92.6% | [3] 100% | [4] 122% | [19] 121% | [5] 115% | [7] 96.4% | [8] 98.8% | [10] 107% | [11] 105% | [12] 93.2% | [13] 109% | [20] 101% | [14] 102% | [15] 104% | [16] 105% | [17] 97.4% | [18] 109%

N=C(N)c1nn(C2OC(CO)C(O)C2O)c2nc[nH]c(=O)c12 (stereo unspecified)
inactive: [11] 11.7% | [20] 16%
active: [1] -49.1% | [2] -5.78% | [3] -39.9% | [4] -15.3% | [5] -7.38% | [6] 8.51% | [7] -43.8% | [8] 3.08% | [10] 0.318% | [12] 9.13% | [13] 5.88% | [14] -3.91% | [15] -97% | [17] -27.8% | [18] -53.9%

COc1ccc2c(c1)Nc1ccccc1S2
inactive: [1] 116% | [2] 102% | [3] 105% | [4] 109% | [19] 115% | [6] 108% | [7] 103% | [8] 115% | [9] 101% | [10] 104% | [11] 104% | [12] 108% | [13] 110% | [20] 97.2% | [14] 97.9% | [15] 101% | [16] 96.2% | [17] 113% | [18] 114%

CCc1ccccc1C(=O)N(CC)CC
inactive: [1] 104% | [2] 106% | [3] 102% | [4] 100% | [5] 97.5% | [6] 97.6% | [7] 94.9% | [8] 103% | [9] 103% | [10] 103% | [11] 106% | [12] 90.6% | [13] 105% | [20] 103% | [14] 102% | [15] 104% | [16] 99.5% | [17] 99.2% | [18] 102%

CC(C)(CC(=O)O)CC(=O)O
inactive: [1] 111% | [2] 107% | [3] 107% | [4] 95.5% | [5] 102% | [6] 110% | [7] 95% | [8] 113% | [9] 101% | [10] 105% | [11] 101% | [12] 90.2% | [13] 99.2% | [20] 109% | [14] 101% | [15] 97.7% | [16] 98.7% | [17] 104% | [18] 99.2%

CN(C)c1ncnc2c1cnn2C
inactive: [1] 104% | [2] 97% | [3] 103% | [4] 109% | [5] 84.6% | [6] 94.5% | [7] 94.2% | [8] 84.2% | [9] 103% | [10] 113% | [11] 109% | [12] 90.7% | [13] 99.1% | [20] 101% | [14] 85.2% | [15] 97.2% | [16] 92.9% | [17] 94.9% | [18] 112%

CCNc1ncnc2[nH]ncc12
inactive: [1] 117% | [2] 119% | [3] 72% | [4] 107% | [5] 112% | [6] 112% | [7] 96.2% | [8] 89.2% | [9] 107% | [10] 102% | [11] 108% | [12] 88.9% | [13] 104% | [20] 101% | [14] 94.6% | [15] 101% | [17] 98% | [18] 111%

NNc1ncnc2c1ncn2C1OC(CO)C(O)C1O (stereo unspecified)
inactive: [1] 19.3% | [2] 30.4% | [3] 122% | [4] 10.7% | [5] 50.3% | [6] 38.7% | [7] 90.9% | [8] 84.9% | [10] 11.2% | [12] 94.2% | [13] 57.8% | [20] 39.7% | [14] 32.3% | [15] 88.4% | [16] 60.5% | [17] 32.6% | [18] 88.8%
active: [11] 9.12%

CCOC(=O)c1ccc(Nc2sc(C(=O)c3ccc(Br)cc3)c(N)c2C#N)cc1
active: [6] -11.1% | [7] -1.74% | [11] 2.05% | [12] -18.6%
inactive: [1] 10.8% | [2] 12.9% | [3] 31.8% | [4] 52.9% | [5] 33.5% | [8] 38.2% | [9] 29.4% | [10] 27% | [13] 62.5% | [14] 17.5% | [15] 12.6% | [16] 36.7% | [17] 38.8% | [18] 36.3%

Cc1cccnc1NC1OC(=O)c2ccccc21 (stereo unspecified)
inactive: [1] 102% | [2] 101% | [3] 93.7% | [4] 115% | [19] 118% | [5] 124% | [7] 109% | [8] 100% | [10] 96.7% | [11] 104% | [12] 96.5% | [13] 101% | [20] 101% | [14] 114% | [15] 105% | [16] 96.6% | [17] 94.9% | [18] 112%

C=C1SC(=Nc2c(C)cccc2C)N(c2nc(Cl)nc(Cl)n2)C12CCCCC2
inactive: [1] 108% | [2] 95.2% | [3] 90.3% | [4] 115% | [19] 106% | [5] 107% | [7] 116% | [8] 94.6% | [9] 97.9% | [10] 109% | [11] 108% | [12] 96.7% | [13] 108% | [20] 102% | [14] 99.3% | [15] 84.2% | [16] 105% | [17] 104% | [18] 104%

C/C(=N\N=C(/C)c1cccc([N+](=O)[O-])c1)c1cccc([N+](=O)[O-])c1
inactive: [1] 95.3% | [2] 98.3% | [3] 85% | [19] 93.9% | [5] 80.2% | [6] 95.8% | [7] 93.4% | [8] 87.6% | [10] 100% | [11] 87.9% | [12] 83.8% | [13] 80.7% | [20] 91.1% | [14] 86.7% | [15] 94.3% | [16] 93.2% | [17] 91.6% | [18] 101%
active: [9] -36.5%

Ic1cccs1
inactive: [1] 107% | [2] 102% | [3] 94.6% | [19] 119% | [5] 99.3% | [6] 95.9% | [7] 101% | [8] 99.5% | [9] 104% | [10] 109% | [11] 94.2% | [12] 105% | [13] 99.6% | [20] 96.3% | [14] 99.5% | [15] 104% | [16] 98.5% | [17] 96.9% | [18] 111%

CC(CC(CCC(=O)O)(c1ccccc1)c1ccccc1)N(C)C (stereo unspecified)
inactive: [1] 115% | [2] 103% | [3] 109% | [19] 105% | [5] 102% | [6] 93% | [7] 95.1% | [8] 88.9% | [9] 95% | [10] 95.6% | [11] 105% | [12] 99.6% | [13] 110% | [20] 92.3% | [14] 103% | [15] 95.5% | [16] 103% | [17] 98.8% | [18] 104%

CN(C)c1ccc(/C=C/C(=O)c2ccc(NC(N)=O)cc2)cc1
inactive: [1] 98.8% | [2] 64.6% | [3] 82.3% | [19] 107% | [5] 99% | [6] 98.8% | [7] 81.1% | [8] 89.9% | [9] 86.8% | [10] 84.9% | [11] 95.2% | [12] 67.4% | [13] 80.1% | [20] 69% | [14] 98.4% | [15] 97.6% | [16] 92.2% | [18] 104%

COc1ccc(/C=C\C(=O)/C=C/c2ccc(OC)cc2)cc1
active: [2] 9.76% | [10] -13.7%
inactive: [1] 96.4% | [3] 95.1% | [19] 100% | [5] 105% | [6] 101% | [7] 62.8% | [8] 106% | [9] 40.2% | [11] 49.3% | [12] 103% | [13] 89.3% | [20] 63.8% | [14] 62.3% | [15] 91.7% | [16] 70.4% | [18] 106%

COc1ccc(NNS(=O)(=O)O)cc1
inactive: [1] 111% | [2] 99.5% | [3] 104% | [19] 95.1% | [5] 106% | [6] 92.5% | [7] 95.1% | [9] 92.5% | [10] 101% | [11] 99.9% | [12] 83.2% | [13] 98.1% | [20] 98% | [14] 86.1% | [15] 102% | [16] 96.7% | [17] 99.7% | [18] 107%
